# Paper PMC7862700, “An all-to-all approach to the identification of sequence-specific readers for epigenetic DNA modifications on cytosine”
# Legend:
# Experiment in all cases: DAPPL (digital affinity profiling via proximity ligation, sequencing); 10 mM Tris-HCl pH 7.5, 50 mM NaCl, 1 mM DTT, 4% glycerol, room temperature, 30 min; GST-TFs on glutathione beads, 16-mer random dsDNA library, 0.1% formaldehyde crosslink after washing; high values mean tight binding
# [1] = molecular target: T1, FLI1 (Homo sapiens, UniProt Q01543 1-452); details: protein: recombinant; tags: N-terminal GST; dsDNA, one strand shown
# T1 sequence: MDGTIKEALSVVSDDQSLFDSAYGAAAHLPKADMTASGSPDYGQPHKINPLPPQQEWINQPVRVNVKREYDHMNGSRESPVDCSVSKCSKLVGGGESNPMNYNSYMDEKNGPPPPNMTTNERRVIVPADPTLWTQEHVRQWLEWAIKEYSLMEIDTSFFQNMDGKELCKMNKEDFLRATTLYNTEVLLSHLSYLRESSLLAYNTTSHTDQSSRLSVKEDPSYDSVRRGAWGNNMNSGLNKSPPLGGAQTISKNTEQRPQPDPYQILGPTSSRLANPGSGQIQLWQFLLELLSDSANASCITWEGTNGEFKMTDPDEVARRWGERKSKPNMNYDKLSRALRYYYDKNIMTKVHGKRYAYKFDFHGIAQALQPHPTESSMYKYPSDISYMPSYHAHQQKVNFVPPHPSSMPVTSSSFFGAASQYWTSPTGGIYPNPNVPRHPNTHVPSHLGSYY
# Outline: (§1)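 Pools of DNA-barcoded human transcription factors, expressed in yeast as GST fusions on glutathione beads and combined with a tag-only sample, were incubated with 200 nmole of a 16-mer random double-stranded DNA library. Incubation took 30 min at room temperature in Tris/NaCl/DTT/glycerol buffer and was followed by washing, 0.1% formaldehyde crosslinking, proximity ligation (BsaI/T4 ligase, 1 h, 37 °C), PCR amplification and sequencing on an Illumina NextSeq500. Binding signal is the ratio of a hexamer's read frequency for a factor to its frequency for the tag-only sample.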
# [2] = molecular target: T2, ELK1 (Homo sapiens, UniProt P19419 1-428); details: protein: recombinant; tags: N-terminal GST; dsDNA, one strand shown
# T2 sequence: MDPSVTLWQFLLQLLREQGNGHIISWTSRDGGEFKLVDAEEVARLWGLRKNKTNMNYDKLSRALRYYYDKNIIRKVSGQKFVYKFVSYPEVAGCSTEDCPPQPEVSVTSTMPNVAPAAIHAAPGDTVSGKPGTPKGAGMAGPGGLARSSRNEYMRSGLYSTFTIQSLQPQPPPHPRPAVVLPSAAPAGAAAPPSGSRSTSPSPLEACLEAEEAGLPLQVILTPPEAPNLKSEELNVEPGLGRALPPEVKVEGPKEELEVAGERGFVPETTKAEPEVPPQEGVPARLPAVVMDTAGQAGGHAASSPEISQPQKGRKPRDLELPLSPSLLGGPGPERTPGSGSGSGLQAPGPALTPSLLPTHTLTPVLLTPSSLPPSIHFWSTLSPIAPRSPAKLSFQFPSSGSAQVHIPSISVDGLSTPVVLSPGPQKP
# Outline: as §1
# [3] = molecular target: T3, GABPA (Homo sapiens, UniProt Q06546 1-454); details: protein: recombinant; tags: N-terminal GST; dsDNA, one strand shown
# T3 sequence: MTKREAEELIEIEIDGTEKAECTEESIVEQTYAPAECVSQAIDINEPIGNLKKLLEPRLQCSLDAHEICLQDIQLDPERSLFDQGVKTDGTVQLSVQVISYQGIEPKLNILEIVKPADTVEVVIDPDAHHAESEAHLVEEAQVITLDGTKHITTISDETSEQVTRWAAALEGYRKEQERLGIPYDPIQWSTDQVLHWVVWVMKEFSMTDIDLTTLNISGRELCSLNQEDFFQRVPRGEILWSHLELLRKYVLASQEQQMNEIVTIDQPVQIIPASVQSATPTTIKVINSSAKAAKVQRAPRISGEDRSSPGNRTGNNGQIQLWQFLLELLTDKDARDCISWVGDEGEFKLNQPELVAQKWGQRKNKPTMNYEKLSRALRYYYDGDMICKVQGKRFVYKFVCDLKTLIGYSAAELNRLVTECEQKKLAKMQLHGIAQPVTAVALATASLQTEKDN
# Outline: as §1
# [4] = molecular target: T4, ERG (Homo sapiens, UniProt P11308 1-479); details: protein: recombinant; tags: N-terminal GST; dsDNA, one strand shown
# T4 sequence: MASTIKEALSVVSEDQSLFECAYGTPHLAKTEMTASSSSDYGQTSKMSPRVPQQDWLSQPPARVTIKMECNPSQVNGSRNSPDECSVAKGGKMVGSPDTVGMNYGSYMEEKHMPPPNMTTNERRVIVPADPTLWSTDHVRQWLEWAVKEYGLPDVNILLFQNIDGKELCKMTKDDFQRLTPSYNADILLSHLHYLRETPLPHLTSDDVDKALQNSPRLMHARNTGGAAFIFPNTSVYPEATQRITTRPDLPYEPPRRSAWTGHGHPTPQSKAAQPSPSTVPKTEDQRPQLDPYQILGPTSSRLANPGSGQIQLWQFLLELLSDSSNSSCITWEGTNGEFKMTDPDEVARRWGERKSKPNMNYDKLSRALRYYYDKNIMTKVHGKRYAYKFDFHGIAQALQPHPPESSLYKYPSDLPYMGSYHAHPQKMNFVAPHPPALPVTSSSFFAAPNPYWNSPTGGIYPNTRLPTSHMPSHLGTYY
# Outline: as §1
# [5] = molecular target: ELF1 (Homo sapiens, UniProt P32519 1-619); details: protein: recombinant; tags: N-terminal GST; dsDNA, one strand shown
# Chain of ELF1 (P32519 whole entry): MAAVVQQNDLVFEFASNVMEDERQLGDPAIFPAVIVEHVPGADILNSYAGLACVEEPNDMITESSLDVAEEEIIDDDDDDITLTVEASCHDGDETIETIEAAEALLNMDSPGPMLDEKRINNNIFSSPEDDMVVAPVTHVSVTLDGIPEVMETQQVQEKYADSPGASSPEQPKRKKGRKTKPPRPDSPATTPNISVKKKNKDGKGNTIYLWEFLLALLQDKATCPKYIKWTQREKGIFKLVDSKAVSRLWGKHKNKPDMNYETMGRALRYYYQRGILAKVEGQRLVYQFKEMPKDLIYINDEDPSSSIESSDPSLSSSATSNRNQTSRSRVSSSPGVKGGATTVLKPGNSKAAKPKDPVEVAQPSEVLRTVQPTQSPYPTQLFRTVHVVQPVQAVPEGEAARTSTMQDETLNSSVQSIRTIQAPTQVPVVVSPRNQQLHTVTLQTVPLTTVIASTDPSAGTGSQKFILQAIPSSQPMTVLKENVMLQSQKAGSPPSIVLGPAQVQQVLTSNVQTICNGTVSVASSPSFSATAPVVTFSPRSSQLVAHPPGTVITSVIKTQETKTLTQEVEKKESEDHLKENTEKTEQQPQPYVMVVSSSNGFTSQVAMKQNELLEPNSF
# Outline: as §1
# [6] = molecular target: T5, EHF (Homo sapiens, UniProt Q9NZC4 1-300); details: protein: recombinant; tags: N-terminal GST; dsDNA, one strand shown
# T5 sequence: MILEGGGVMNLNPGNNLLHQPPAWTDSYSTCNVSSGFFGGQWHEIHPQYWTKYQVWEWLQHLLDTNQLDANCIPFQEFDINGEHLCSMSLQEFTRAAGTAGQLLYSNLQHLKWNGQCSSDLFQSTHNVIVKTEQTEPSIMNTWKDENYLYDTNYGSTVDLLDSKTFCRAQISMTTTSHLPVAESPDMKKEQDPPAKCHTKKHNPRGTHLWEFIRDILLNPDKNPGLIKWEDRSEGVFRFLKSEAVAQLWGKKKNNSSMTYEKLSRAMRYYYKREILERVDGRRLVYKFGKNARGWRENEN
# Outline: as §1
# [7] = molecular target: SPI1 (Homo sapiens, UniProt P17947 1-270); details: protein: recombinant; tags: N-terminal GST; dsDNA, one strand shown
# Outline: as §1
# [8] = molecular target: SPIB (Homo sapiens, UniProt Q01892 1-262); details: protein: recombinant; tags: N-terminal GST; dsDNA, one strand shown
# Chain of SPIB (Q01892 whole entry): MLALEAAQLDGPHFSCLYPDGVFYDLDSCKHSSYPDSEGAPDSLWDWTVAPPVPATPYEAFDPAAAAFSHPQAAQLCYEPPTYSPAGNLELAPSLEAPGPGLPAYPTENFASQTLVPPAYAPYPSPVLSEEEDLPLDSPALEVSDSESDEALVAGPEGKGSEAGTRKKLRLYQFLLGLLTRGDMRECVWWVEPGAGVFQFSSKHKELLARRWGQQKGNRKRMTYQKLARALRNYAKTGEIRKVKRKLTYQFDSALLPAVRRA
# Outline: as §1
# [9] = molecular target: T6, ELK3 (Homo sapiens, UniProt P41970 1-407); details: protein: recombinant; tags: N-terminal GST; dsDNA, one strand shown
# T6 sequence: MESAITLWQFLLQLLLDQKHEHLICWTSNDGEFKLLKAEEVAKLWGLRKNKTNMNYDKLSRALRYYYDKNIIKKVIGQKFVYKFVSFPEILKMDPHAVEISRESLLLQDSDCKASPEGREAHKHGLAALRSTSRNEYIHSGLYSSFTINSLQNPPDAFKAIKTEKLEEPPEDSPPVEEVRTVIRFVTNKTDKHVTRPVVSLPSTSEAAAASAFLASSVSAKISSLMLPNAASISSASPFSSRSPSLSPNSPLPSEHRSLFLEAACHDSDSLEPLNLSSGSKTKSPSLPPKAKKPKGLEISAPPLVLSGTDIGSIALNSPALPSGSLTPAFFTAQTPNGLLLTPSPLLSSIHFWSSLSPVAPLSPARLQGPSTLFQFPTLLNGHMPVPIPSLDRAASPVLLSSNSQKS
# Outline: as §1
# [10] = molecular target: T7, FEV (Homo sapiens, UniProt Q99581 1-238); details: protein: recombinant; tags: N-terminal GST; dsDNA, one strand shown
# T7 sequence: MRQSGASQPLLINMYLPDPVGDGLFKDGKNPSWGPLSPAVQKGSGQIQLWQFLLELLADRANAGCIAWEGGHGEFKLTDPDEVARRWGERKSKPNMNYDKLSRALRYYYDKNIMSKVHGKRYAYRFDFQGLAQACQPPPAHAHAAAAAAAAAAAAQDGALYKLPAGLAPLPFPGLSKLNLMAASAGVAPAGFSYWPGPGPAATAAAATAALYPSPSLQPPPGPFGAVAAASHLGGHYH
# Outline: as §1
# [11] = molecular target: ETV5 (Homo sapiens, UniProt P41161 1-510); details: protein: recombinant; tags: N-terminal GST; dsDNA, one strand shown
# Chain of ETV5 (P41161 whole entry): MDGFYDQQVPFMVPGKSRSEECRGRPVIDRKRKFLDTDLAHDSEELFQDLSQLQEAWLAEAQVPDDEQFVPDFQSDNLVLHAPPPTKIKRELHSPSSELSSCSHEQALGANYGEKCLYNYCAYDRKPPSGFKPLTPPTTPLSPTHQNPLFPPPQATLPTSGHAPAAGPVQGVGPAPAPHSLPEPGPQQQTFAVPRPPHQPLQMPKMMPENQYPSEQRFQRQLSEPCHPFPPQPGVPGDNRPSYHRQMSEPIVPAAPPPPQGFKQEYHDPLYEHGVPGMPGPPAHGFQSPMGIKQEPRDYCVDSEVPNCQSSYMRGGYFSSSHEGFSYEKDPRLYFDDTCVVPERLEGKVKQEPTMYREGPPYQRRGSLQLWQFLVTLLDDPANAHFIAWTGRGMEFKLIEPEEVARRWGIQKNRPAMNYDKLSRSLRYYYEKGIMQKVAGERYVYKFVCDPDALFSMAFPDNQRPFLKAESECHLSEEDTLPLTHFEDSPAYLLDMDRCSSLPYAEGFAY
# Outline: as §1
# [12] = molecular target: HSF1 (Homo sapiens, UniProt Q00613 1-529); details: protein: recombinant; tags: N-terminal GST; chain copies: 3; dsDNA, one strand shown
# Chain of HSF1 (Q00613 whole entry): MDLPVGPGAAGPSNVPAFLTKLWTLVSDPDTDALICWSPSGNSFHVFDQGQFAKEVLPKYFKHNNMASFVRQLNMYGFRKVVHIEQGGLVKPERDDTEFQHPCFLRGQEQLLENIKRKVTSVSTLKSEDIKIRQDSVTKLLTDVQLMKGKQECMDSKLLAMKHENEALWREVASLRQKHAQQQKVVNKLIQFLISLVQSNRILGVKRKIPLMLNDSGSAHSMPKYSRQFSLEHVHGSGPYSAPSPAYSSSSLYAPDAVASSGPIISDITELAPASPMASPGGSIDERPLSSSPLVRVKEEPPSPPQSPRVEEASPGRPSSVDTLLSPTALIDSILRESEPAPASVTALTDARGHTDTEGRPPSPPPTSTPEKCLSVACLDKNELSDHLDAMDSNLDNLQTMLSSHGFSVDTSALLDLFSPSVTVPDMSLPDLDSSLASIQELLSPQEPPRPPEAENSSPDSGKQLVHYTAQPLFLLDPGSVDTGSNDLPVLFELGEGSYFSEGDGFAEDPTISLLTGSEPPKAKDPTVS
# Outline: as §1
# [13] = molecular target: T8, SPIC (Homo sapiens, UniProt Q8N5J4 1-248); details: protein: recombinant; tags: N-terminal GST; dsDNA, one strand shown
# T8 sequence: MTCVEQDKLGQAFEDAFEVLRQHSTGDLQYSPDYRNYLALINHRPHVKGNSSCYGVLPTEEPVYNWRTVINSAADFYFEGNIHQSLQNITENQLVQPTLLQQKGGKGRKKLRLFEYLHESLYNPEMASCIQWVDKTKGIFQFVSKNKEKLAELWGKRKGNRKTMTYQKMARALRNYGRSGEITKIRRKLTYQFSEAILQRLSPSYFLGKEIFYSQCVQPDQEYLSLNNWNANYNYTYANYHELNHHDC
# Outline: as §1
# [14] = molecular target: ELF4 (Homo sapiens, UniProt Q99607 1-663); details: protein: recombinant; tags: N-terminal GST; dsDNA, one strand shown
# Chain of ELF4 (Q99607 whole entry): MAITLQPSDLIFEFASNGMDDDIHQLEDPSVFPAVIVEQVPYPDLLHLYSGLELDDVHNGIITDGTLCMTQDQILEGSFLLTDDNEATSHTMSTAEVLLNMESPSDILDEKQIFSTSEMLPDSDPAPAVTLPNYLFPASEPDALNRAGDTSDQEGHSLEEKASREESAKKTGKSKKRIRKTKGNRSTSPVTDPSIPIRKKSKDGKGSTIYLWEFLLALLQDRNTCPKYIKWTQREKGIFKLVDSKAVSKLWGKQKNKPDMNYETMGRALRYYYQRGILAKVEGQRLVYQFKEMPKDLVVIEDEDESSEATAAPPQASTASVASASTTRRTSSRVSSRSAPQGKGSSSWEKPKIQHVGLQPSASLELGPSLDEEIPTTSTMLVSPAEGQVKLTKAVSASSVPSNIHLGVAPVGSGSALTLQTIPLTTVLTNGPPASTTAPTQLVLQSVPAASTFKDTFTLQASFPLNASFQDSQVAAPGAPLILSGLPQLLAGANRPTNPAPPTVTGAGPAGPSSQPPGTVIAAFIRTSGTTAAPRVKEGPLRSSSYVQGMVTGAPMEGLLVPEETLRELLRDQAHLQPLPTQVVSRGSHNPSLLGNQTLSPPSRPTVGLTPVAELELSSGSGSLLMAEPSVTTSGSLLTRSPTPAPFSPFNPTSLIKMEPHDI
# Outline: as §1
# [15] = molecular target: T9, ELK4 (Homo sapiens, UniProt P28324-2 1-405); details: protein: recombinant; tags: N-terminal GST; dsDNA, one strand shown
# T9 sequence: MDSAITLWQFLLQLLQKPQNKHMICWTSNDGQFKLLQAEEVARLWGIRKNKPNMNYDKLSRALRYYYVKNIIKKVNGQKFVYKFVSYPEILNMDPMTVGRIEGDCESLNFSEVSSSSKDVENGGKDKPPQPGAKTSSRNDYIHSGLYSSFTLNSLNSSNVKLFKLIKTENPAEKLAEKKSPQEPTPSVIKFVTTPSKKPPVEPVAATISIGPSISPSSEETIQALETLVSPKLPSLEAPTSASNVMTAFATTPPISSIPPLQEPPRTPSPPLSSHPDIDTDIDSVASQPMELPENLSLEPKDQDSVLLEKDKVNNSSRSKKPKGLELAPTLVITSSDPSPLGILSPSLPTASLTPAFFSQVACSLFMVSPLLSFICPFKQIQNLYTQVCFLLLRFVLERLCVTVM
# Outline: as §1
# [16] = molecular target: T10, ETV2 (Homo sapiens, UniProt O00321 1-342); details: protein: recombinant; tags: N-terminal GST; dsDNA, one strand shown
# T10 sequence: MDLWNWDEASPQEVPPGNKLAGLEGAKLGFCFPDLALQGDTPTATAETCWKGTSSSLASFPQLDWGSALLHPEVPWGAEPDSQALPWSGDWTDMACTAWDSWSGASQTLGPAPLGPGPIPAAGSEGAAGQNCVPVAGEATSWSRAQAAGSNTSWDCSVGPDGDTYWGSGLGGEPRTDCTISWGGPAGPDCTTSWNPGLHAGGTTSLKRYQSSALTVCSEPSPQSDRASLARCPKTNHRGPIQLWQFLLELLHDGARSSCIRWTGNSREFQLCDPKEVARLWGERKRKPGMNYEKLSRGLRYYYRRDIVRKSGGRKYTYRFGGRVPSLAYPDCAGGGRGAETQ
# Outline: as §1
# [17] = molecular target: T11, ELF3 (Homo sapiens, UniProt P78545 1-371); details: protein: recombinant; tags: N-terminal GST; dsDNA, one strand shown
# T11 sequence: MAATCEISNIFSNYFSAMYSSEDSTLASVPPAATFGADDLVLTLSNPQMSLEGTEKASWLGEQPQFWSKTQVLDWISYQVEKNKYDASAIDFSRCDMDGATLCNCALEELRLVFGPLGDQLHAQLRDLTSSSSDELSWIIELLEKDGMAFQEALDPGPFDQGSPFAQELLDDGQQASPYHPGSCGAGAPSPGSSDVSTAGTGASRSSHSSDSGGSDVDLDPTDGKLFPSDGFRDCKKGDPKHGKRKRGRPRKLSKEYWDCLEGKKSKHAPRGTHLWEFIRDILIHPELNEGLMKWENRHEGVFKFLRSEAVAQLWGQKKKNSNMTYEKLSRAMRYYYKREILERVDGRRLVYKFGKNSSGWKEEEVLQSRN
# Outline: as §1
# [18] = molecular target: CRX (Homo sapiens, UniProt O43186 1-299); details: protein: recombinant; tags: N-terminal GST; dsDNA, one strand shown
# Chain of CRX (O43186 whole entry): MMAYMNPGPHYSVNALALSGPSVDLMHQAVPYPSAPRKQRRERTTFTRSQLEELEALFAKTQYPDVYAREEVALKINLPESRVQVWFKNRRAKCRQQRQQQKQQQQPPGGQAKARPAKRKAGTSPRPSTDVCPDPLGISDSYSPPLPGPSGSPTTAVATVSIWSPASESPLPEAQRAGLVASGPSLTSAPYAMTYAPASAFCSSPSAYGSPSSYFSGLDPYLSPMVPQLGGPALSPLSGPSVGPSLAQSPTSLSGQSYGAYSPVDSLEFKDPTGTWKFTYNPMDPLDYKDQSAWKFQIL
# Outline: as §1
# [19] = molecular target: ETV1 (Homo sapiens, UniProt P50549 1-477); details: protein: recombinant; tags: N-terminal GST; dsDNA, one strand shown
# Chain of ETV1 (P50549 whole entry): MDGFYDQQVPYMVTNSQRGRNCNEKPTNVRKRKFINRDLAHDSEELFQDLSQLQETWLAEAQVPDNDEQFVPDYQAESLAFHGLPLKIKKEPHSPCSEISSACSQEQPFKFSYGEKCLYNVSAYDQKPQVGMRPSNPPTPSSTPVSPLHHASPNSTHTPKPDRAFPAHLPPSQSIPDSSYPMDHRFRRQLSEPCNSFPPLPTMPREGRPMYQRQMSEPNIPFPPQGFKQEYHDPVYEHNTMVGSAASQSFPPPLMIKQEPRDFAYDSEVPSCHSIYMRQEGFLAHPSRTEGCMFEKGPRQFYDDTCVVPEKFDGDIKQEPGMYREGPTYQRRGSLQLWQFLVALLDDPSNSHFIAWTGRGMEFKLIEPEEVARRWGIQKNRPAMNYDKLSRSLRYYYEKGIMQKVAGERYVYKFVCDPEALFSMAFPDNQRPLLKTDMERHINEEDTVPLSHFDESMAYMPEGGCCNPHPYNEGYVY
# Outline: as §1
sequence,measurement,setting,value
TAATCT,binding signal,[1],"1.39 fold enrichment (6-mer frequency, TF over GST control)"
same,binding signal,[2],"1.34 fold enrichment (6-mer frequency, TF over GST control)"
same,binding signal,[3],"1.33 fold enrichment (6-mer frequency, TF over GST control)"
same,binding signal,[4],"1.38 fold enrichment (6-mer frequency, TF over GST control)"
same,binding signal,[5],"1.4 fold enrichment (6-mer frequency, TF over GST control)"
same,binding signal,[6],"1.44 fold enrichment (6-mer frequency, TF over GST control)"
same,binding signal,[7],"1.33 fold enrichment (6-mer frequency, TF over GST control)"
same,binding signal,[8],"1.4 fold enrichment (6-mer frequency, TF over GST control)"
same,binding signal,[9],"1.46 fold enrichment (6-mer frequency, TF over GST control)"
same,binding signal,[10],"1.3 fold enrichment (6-mer frequency, TF over GST control)"
same,binding signal,[11],"1.44 fold enrichment (6-mer frequency, TF over GST control)"
same,binding signal,[12],"3.55 fold enrichment (6-mer frequency, TF over GST control)"
same,binding signal,[13],"1.3 fold enrichment (6-mer frequency, TF over GST control)"
same,binding signal,[14],"1.51 fold enrichment (6-mer frequency, TF over GST control)"
same,binding signal,[15],"1.4 fold enrichment (6-mer frequency, TF over GST control)"
same,binding signal,[16],"1.34 fold enrichment (6-mer frequency, TF over GST control)"
same,binding signal,[17],"1.57 fold enrichment (6-mer frequency, TF over GST control)"
same,binding signal,[18],"5.78 fold enrichment (6-mer frequency, TF over GST control)"
same,binding signal,[19],"1.52 fold enrichment (6-mer frequency, TF over GST control)"
